For 53 molecules, INHIBITION results are on record in ChEMBL document CHEMBL4513216, “Probing the Open Global Health Chemical Diversity Library for Multistage-Active Starting Points for Next-Generation Antimalarials” (ACS Infect Dis, 2020).

SMILES strings stand for the structures. The campaign covered roughly 69,000 compounds. About 8,600 (12%) showed an effect of 50% or more. This is one part of a sample in which strong results are shown more often than they occur.

The test system of the experiment is Plasmodium berghei. As to the kind of experiment: Screen against P. berghei liver stage (PbLuc), transformed with Luciferase, at 10uM. Conditions: tested at 10 uM. Format: functional, HepG2.
Turning to `CC(C)(O)CCc1cccc(C(=O)N2CCC[C@H]2C(N)=O)c1`, the INHIBITION is 40.2%.
Turning to `O=C(CN1CCCC1COc1ccccc1)NCc1ccccn1` (stereo not drawn), the INHIBITION stood at 38.2%.
For the molecule `O=C(c1cccnc1)N1CC(S(=O)(=O)c2ccc(Cl)cc2)C1`, the INHIBITION was 29.7%.
As to `Cc1noc(C)c1CNC(=O)Nc1ccc(N2CCOC2=O)cc1`, the INHIBITION was 13.9%.
The figure for `Cc1cc(N2CCC(Cc3ccccc3)CC2)nc(-c2ccncc2)n1` is 71.3%; for `CN(C)CC(=O)NC1CC(C)(C)Cc2nc(C(C)(C)C)ncc21` (stereo not drawn) it is 43.6%.
`Cc1cnn(CC2CCCN2c2ncnc3sccc23)c1` (stereo not drawn): the INHIBITION was found to be 56.1%.
As to `CC(=O)NCc1ccc(C(=O)N2CCCC2c2cnn(C)c2)cc1` (stereo not drawn), the INHIBITION is listed as -12.1%.
As to `Cc1nc(CNc2nc3c(s2)c(C)nn3C)cs1`, the INHIBITION was 40.8%.
For `Cc1nc2n(n1)CC(NCc1cc(Cl)c3c(c1)OCCO3)CC2` (stereo not drawn), the INHIBITION amounted to 13.6%.
For `CC(C)Oc1cccc(CN2CCC(c3n[nH]c4ncccc34)CC2)c1`, the INHIBITION was determined as 66.5%.
For the molecule `Cc1cccc(=O)n1CCC(=O)N1CC[C@](C)(O)[C@H](C)C1`, the INHIBITION was found to be 51.3%.
Regarding `CCCc1ncc(C(=O)c2ccc(OC)cc2)n1C`, the INHIBITION was 0.29%.
In the case of `O=c1cc(N2CCCCC2)cnn1C[C@H](O)CO` it was 2.7%; in that of `OCc1cn([C@@H]2c3ccccc3C3(CCNCC3)[C@H]2O)nn1`, -76.9%; in that of `CNc1cc(C2CCCN2C(=O)CCc2cnn(C)c2C)ccn1` (stereo not drawn), 14.6%.
In the case of `Cc1nc(COCc2nc3c(o2)CN(C(=O)c2ccc[nH]2)C3)cs1`, the INHIBITION is on record as -13.9%.
In the case of `Cc1cc(NCCn2cccn2)n2ncnc2n1` it was -38.8%; in that of `O=C1COc2cc(C(=O)NS(=O)(=O)c3cc(Cl)ccc3Cl)ccc2N1`, 37.4%.
Regarding `O=c1ccc2c(n1Cc1cccnc1)CCN(Cc1ccoc1)CC2`, the INHIBITION is given as -110%.
Take `Cc1nccc(C2CN(C(=O)c3cncnc3)C2)n1`: the INHIBITION stood at -14.2%.
`COc1c(C)cnc(CN2CCn3c(C)nnc3C2)c1C`: the INHIBITION was -7.53%.
In the case of `CC(C)(O)c1cn(C[C@H]2C[C@@H]3CCN2C[C@@H]3C(=O)N2CCOCC2)nn1` it was -0.473%; in that of `CCOC(=O)CSc1nnc([C@@H](N)C(C)CC)o1` (stereo partly drawn), -30.6%.
As to `Cc1c(C2CC(=O)Nc3c2cnn3C(C)C)cnn1C` (stereo not drawn), the INHIBITION was 24.7%.
On to `Cc1cc(S(=O)(=O)N2CCc3ccc(F)cc32)cc(C(=O)O)c1C`, for which the INHIBITION is given as 61.3%.
As for `CCNC(=O)C1(Cc2cc(-c3ccc(C)cc3)no2)CCCN(C)C1` (stereo not drawn), the INHIBITION is recorded as 23%.
Take `CS(=O)(=O)NC[C@H]1Cn2c(-c3ccc(Cl)cc3)cnc2CO1`: the INHIBITION is 5.58%.
`CN(C)c1cc2c(nn1)CCN(C(=O)c1cc3c(s1)CCCC3)C2`: the INHIBITION worked out at -2.13%.
In the case of `CCCc1nc(C)c(C(=O)Nc2cccc(C)n2)s1`, the INHIBITION came to 1.45%.
For `CN(C)S(=O)(=O)c1ccc(CN2CCCC2c2cccs2)o1` (stereo not drawn), the INHIBITION was 22.3%.
Consider `CC(C)NC(=O)CCNC(=O)CCc1cc(Br)cs1`, for which the INHIBITION is on record as -35.3%.
For `CC(C)c1nnsc1CNC(=O)C1CCN(C(C)C)CC1`, the INHIBITION was 5.94%.
In the case of `CC(O)CN1CCN(Cc2coc(-c3ccc(Cl)cc3)n2)CC1` (stereo not drawn), the INHIBITION stood at 47.1%.
With `N[C@@H]1c2ccccc2C2(CCN(c3ccc(C(F)(F)F)cn3)CC2)[C@H]1O`, the INHIBITION amounted to 78.3%.
As for `Cc1ccc(-c2ccnc(N3CCC4(CC3)CNC(=O)C4)n2)c(C)n1`, the INHIBITION came out at 68.9%.
As for `CCCn1cc(NC(=O)c2cccc(CN3CC=CC3)c2)nn1`, the INHIBITION is on record as -57.5%.
Turning to `COCCOC(=O)N1CCN2C[C@@H](CO)[C@H](c3ccccc3)[C@H]2C1`, the INHIBITION amounted to -8.8%.
Consider `Cc1nccn1-c1ccc(NS(=O)(=O)c2cnn(C(C)C)c2)cn1`, for which the INHIBITION is recorded as -2.97%.
With `O=C(COc1ccccc1)N1CCCC1c1ccc[nH]1` (stereo not drawn), the INHIBITION is on record as -23.3%.
For the molecule `COc1ccc(CNC(C)c2cccc(Cl)c2)c(OC)c1OC` (stereo not drawn), the INHIBITION was 44.3%.
Consider `COc1cc(N2CCC3(CC2)CC(N2CCN(C)CC2)CO3)ncn1` (stereo not drawn), for which the INHIBITION was 26%.
In the case of `CCn1ncc2c1CN(C(=O)Cc1ccccn1)CC2COC` (stereo not drawn) it was 18.3%.
On to `COc1c(C)cnc(CN2CCC(N(C)C(C)C(N)=O)CC2)c1C` (stereo not drawn), for which the INHIBITION is 90%.
The figure for `CCNC(=O)N(C)CCCc1n[nH]c(N)c1C#N` is 40.9%; for `CCc1[nH]c2c(CNC(=O)C3CCN(C)C3)cc(C)cc2c1C` (stereo not drawn) it is 14.9%; for `c1cn(-c2ccc(CN3CCOC(Cn4cncn4)C3)cc2)cn1` (stereo not drawn) it is 27.6%.
As for `CCn1nc(C)c(CN(CCCN(C)C)Cc2ccccn2)c1C`, the INHIBITION is reported as -37.4%.
The figure for `Cc1noc(C)c1CN1C[C@@H](N(C)Cc2ccco2)[C@H]2OCCC[C@H]21` is 20.6%; for `O=C(CNc1cc(-n2cnnn2)ccc1F)Nc1ccccc1Cl` it is 41.4%.
In the case of `CC(C)(C)SCC(=O)NC(C)(C(N)=O)c1cccc(Cl)c1` (stereo not drawn) it was -19.5%; in that of `CNc1cc(C(=O)N2CCCCC2CCn2ccnc2C)ccn1` (stereo not drawn), 64.5%; in that of `CCNCCOc1ccc(-c2cc(N)nc3[nH]ccc23)cc1`, 59.5%.
